Source: PubChem BioAssay
ST2 IL33 inh: IL1RL1 inhibition; AlphaLISA ST2-Fc/biotin-IL-33 interaction, 1 h; inhibition, % for hits at 17 µM; hit rate 2.3% among 78,000; in the data active means inhibition above about 30%
Target sequence (Q01638 whole entry, looked up): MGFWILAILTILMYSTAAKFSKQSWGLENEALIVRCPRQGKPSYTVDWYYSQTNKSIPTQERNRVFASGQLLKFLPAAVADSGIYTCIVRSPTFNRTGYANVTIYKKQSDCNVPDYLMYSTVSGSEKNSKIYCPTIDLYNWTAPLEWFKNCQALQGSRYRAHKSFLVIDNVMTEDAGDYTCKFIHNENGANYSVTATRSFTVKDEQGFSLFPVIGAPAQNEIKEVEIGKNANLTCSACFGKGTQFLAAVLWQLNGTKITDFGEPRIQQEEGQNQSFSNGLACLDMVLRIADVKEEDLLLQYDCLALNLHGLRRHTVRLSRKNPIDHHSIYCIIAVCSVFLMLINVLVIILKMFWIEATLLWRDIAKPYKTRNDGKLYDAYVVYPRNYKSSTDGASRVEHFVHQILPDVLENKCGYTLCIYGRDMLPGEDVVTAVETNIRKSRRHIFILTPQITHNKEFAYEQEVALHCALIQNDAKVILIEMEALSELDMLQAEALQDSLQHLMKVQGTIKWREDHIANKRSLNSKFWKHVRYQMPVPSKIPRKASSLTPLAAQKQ
* hit, by the source's call; ! = not active in a repeat. Only a selection was taken, and hits are over-represented in it overall.

`CC(=O)Nc1ncc(S(=O)(=O)N2CCC(N3CCCC3=O)CC2)s1` gave ST2 IL33 inh inactive.
`CN(C)CCN(CC1CCCN(Cc2ccccc2F)C1)C(=O)c1cccc(N(C)C)c1` (stereo not drawn) gave ST2 IL33 inh inactive.
`O=C1NC(=Nc2ccccc2)S/C1=C/c1ccc(O)c(O)c1` gave ST2 IL33 inh 35%*.
For CCCn1cnnc1CNC1CCN(c2cccc(C)c2C)CC1 the results were ST2 IL33 inh inactive.
COc1ccc(Cl)cc1N(CC(=O)N[C@H]1C[C@@H]2CC[C@H]1C2)S(C)(=O)=O was read as ST2 IL33 inh inactive.
For O=C(Nc1ccc(F)cc1)c1cnc2n(c1=O)CCS2 the results were ST2 IL33 inh inactive.
C[C@H]1[C@@H]2[C@@H](O)C([C@H](C)C(=O)NCCN3CCOCC3)CC[C@@]2(C)CC[C@@H]1NC(=O)C1CCCCC1 (stereo partly drawn) was read as ST2 IL33 inh 32%*.
Screening O=C1C(=Cc2cccn2-c2ccc(Cl)cc2)C(=O)c2ccccc21 returned ST2 IL33 inh inactive.
Screening CCCc1ccc(S(=O)(=O)N2CCN(c3cc(-c4cccc(F)c4)ncn3)CC2)cc1 returned ST2 IL33 inh inactive.
N#C/C(=C\c1ccccc1)c1nc(-c2ccccc2)cs1 was read as ST2 IL33 inh 65%*.
`CC(Oc1ccc(Cl)cc1Cl)C(=O)N1CCOCC1` (stereo not drawn) gave ST2 IL33 inh inactive.
For c1ccc2c(c1)Nc1ccc3ccccc3c1S2 the results were ST2 IL33 inh 39%*.
Cc1c(C(=O)NC2CCC(C)CC2)oc2ccc(S(=O)(=O)N3CCCCCC3)cc12 (stereo not drawn) was read as ST2 IL33 inh inactive.
O=C(Nc1c(C(=O)Nc2cccc(F)c2)oc2ccccc12)c1ccccc1F was read as ST2 IL33 inh inactive.
`Cc1nc(-c2ccc(O)cc2)cs1` gave ST2 IL33 inh inactive.
O=C(NCC1(c2ccccc2)CCOCC1)c1ccc(Cl)cc1Cl was read as ST2 IL33 inh inactive.
O=C(c1ccccc1-c1ncc[nH]1)N1C[C@@H]2C3CCC(CC3)[C@@H]2C1 was read as ST2 IL33 inh inactive.
O=C(CSc1c2c(nc3ccc(Cl)cc13)CCCC2)NCCN1CCOCC1 was read as ST2 IL33 inh inactive.
O=C(O)Cn1c(=O)c2cc3c(=O)n(CC(=O)O)c(=O)c3cc2c1=O was read as ST2 IL33 inh inactive.
For COCC(=O)Nc1ncc(S(=O)(=O)c2ccc([N+](=O)[O-])cc2)s1 the results were ST2 IL33 inh 38%*.
c1cnc(-c2cc(NC3CCNCC3)nc3[nH]ccc23)nc1 was read as ST2 IL33 inh 41%*.
For COc1ccc(Cl)cc1NC(=O)CCC1CCCN(C(=O)Cn2nc(C)cc2C)C1 (stereo not drawn) the results were ST2 IL33 inh inactive.
O=C(NCc1ccco1)C1CCN(S(=O)(=O)N2CCCCC2)CC1 was read as ST2 IL33 inh inactive.
COc1ccccc1CN1C(=O)CN(C2CCCCC2)C(=O)C1c1cccc(Br)c1 (stereo not drawn) was read as ST2 IL33 inh inactive.
`Cc1cc(C=Nc2ccc(-c3nc4ccccc4o3)c(O)c2)c(O)c([N+](=O)[O-])c1` gave ST2 IL33 inh 30%*.
`Clc1ccc(-c2csc(=Nc3ccccc3)n2CCCN2CCOCC2)cc1` gave ST2 IL33 inh 64%*.
CCOC(=O)c1cc(CC)sc1NC(=O)c1ccccc1NS(=O)(=O)c1ccc(C)cc1 was read as ST2 IL33 inh inactive.
COc1ccccc1NC(=O)c1ccc(OCc2ccccc2)cc1 was read as ST2 IL33 inh inactive.
`COc1ccc2cc3cc(C(=O)Nc4ccc(C)cc4Cl)oc3nc2c1` gave ST2 IL33 inh inactive.
CCOC(=O)c1c(NC(=O)c2cc(Cl)cc(Cl)c2OC)sc(C)c1C was read as ST2 IL33 inh inactive.
Cc1ccc(Nc2nnc(-c3ccc(C)c(S(=O)(=O)NCCO)c3)c3ccccc23)cc1 was read as ST2 IL33 inh inactive.
`Fc1c(CN2CCCC2)cccc1Oc1nccc2ccccc12` gave ST2 IL33 inh inactive.
Cc1[nH]nc(SCC(=O)N2CCc3ccccc3C2)c1[N+](=O)[O-] was read as ST2 IL33 inh inactive.
For CCN(C(=O)c1cc2cc3ccc(OC)cc3nc2s1)c1cc(OC)ccc1OC the results were ST2 IL33 inh 31%*.
`COc1cccc(C(=O)Nc2cc3c(cc2C(C)=O)OCO3)c1` gave ST2 IL33 inh inactive.
CC1=C(C#N)c2nc(N)c(C#N)c(C)c2/C1=C\c1cccc([N+](=O)[O-])c1 was read as ST2 IL33 inh inactive.
Screening Cc1cccc(C(=O)Nc2sc3c(c2C(=O)Nc2ccccn2)CCC(C)C3)c1 (stereo not drawn) returned ST2 IL33 inh inactive.
`CCC1(C)CC(=O)N(c2cccc(C(=O)O)c2)C1=O` (stereo not drawn) gave ST2 IL33 inh inactive.
Screening CCCOc1ccc(/C=c2\sc3nc(=O)c(C)nn3c2=O)cc1 returned ST2 IL33 inh inactive.
Screening CC1(C)CC(=O)C2=C(C1)Nc1nc(SCc3ccccc3)[nH]c(=O)c1C2c1ccncc1 (stereo not drawn) returned ST2 IL33 inh inactive.
`CCOc1cccc(C(Nc2ccccn2)c2ccc3ccc(C)nc3c2O)c1O` (stereo not drawn) gave ST2 IL33 inh inactive.
`COC[C@H]1CCCN1C[C@@H]1C=C(C)[C@H](Cc2nnc(C)o2)C[C@H]1C(C)C` gave ST2 IL33 inh inactive.
Cc1ccc(C(=O)N2CCc3ccccc32)o1 was read as ST2 IL33 inh inactive.
CC(C)CN1C(=O)N(C2Cc3ccccc3C2)C(=O)C12CCN(C1CCSC1)CC2 (stereo not drawn) was read as ST2 IL33 inh inactive.
Screening O=C(Nc1nc(-c2ccc3c(c2)OCO3)cs1)c1cc(=O)c2ccccc2o1 returned ST2 IL33 inh 45%*!.
Cc1ccc(C)n1-c1cccc(C(=O)O)c1 was read as ST2 IL33 inh 96%*.
Screening Cc1nc2c(ccc3nc(NC(=O)c4ccccc4)sc32)s1 returned ST2 IL33 inh inactive.
`CCc1noc(CN(CC)C(=O)CN2CCOc3ccccc3C2)n1` gave ST2 IL33 inh inactive.
`CC(C)(C)CC(=O)Nc1ccccc1[N+](=O)[O-]` gave ST2 IL33 inh inactive.
`O=c1oc2ccccc2c(O)c1C=Nc1cccc(C(F)(F)F)c1` gave ST2 IL33 inh inactive.
O=C(CCS(=O)(=O)c1cccc2nsnc12)NCCC1=CCCCC1 was read as ST2 IL33 inh inactive.
Screening COc1ccccc1/C=C/C1=NC(=C\c2ccccc2Cl)/C(=O)O1 returned ST2 IL33 inh inactive.
Screening Cn1c(CN2CCCC(CNC(=O)c3ccc(-c4ccccc4)cc3)C2)nc2ccccc21 (stereo not drawn) returned ST2 IL33 inh inactive.
Screening O=C(CN1C(=O)S/C(=C\c2ccc(F)cc2)C1=O)Nc1nccs1 returned ST2 IL33 inh inactive.
Screening Clc1ccccc1-n1ncnc1-c1ccc(Br)cc1 returned ST2 IL33 inh inactive.
Screening CC(C)C(NS(=O)(=O)c1cccs1)C(=O)NCc1cccs1 (stereo not drawn) returned ST2 IL33 inh inactive.
For Cc1ccc(S(=O)(=O)N2CCN(c3cc(-c4cccc(F)c4)ncn3)CC2)c(C)c1 the results were ST2 IL33 inh inactive.
c1ccc(C(c2ccccc2)c2n[nH]c3c2CN(Cc2ccncc2)CC3)cc1 was read as ST2 IL33 inh inactive.
For O=C(O)c1cccc(N2C(=O)C3C4C=CC(O4)C3C2=O)c1 (stereo not drawn) the results were ST2 IL33 inh inactive.
For Cc1c(C)n(CC(O)CNc2ccc(Br)cc2)c2ccccc12 (stereo not drawn) the results were ST2 IL33 inh 31%*.
